From the supplement of paper PMC12045047 come the findings set out here.

Values without a mark were called inactive.

In the first experiment the test system is primary human airway basal cells (HBEC, luciferase-transduced). The experiment can be described thus: proliferation (luciferase bioluminescence) Z score relative to plate mean; higher = more proliferation / more cells, active = 1.96 or more. The following applies: donor: 1; 0.5 µM; library: ENZO Libraries; 4 days. Here is the method:
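Primary human bronchial epithelial (airway basal) cells from two donors, lentivirally transduced with pHIV-Luc-ZsGreen, were seeded at 2000 cells/well in 384-well plates in FAD medium with ENZO or Prestwick library compounds and cultured for 4 days. Luciferin was then added and bioluminescence was read as a measure of cell number. Relative light units were converted to Z scores against the plate, and the mean of triplicate wells is reported.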
For `Cc1ccc(S(=O)(=O)N[C@@H](Cc2ccccc2)C(=O)CCl)cc1`, the proliferation was -0.621.

Regarding `Cn1cnc2nc(NCCO)nc(NCc3ccccc3)c21` [Iso-olomoucine], the proliferation is 0.048.

As for `C=C1C(=O)O[C@@H](CCC)[C@@H]1C(=O)O` [Butyrolactone 3], the proliferation was -0.342.

Turning to `COc1cc2nc(N3CCCN(C)CC3)nc(NC3CCN(Cc4ccccc4)CC3)c2cc1OC`, the proliferation was -0.123.

For `NC(=O)c1cccc(-c2cccc(OC(=O)NC3CCCCC3)c2)c1`, the proliferation is 0.0752.

Regarding `NCC1CCC(C(=O)N[C@@H](Cc2ccccc2)C(=O)Nc2ccc(CC(=O)O)cc2)CC1` (stereo not given in full), the proliferation was 0.228.

As to `CCCC(CCC)C(=O)NO` [Valproic acid hydroxamate], the proliferation is -0.292.

Take `C=C(C)[C@@H](CC=C(C)C)C[C@@]12C[C@@H](CC=C(C)C)C(C)(C)[C@@](CC=C(C)C)(C(=O)C(C(=O)c3ccc(O)c(O)c3)=C1O)C2=O` [Garcinol]: the proliferation was -0.468.

On to `C=CC(=O)c1ccc2ccccc2c1`, for which the proliferation was 0.129.

As to `Cc1ccc(C(=O)c2cc(/C=C/C(=O)NO)n(C)c2)cc1`, the proliferation was -0.0732.

For `Nc1ccc(CC(CC(=O)O)C(=O)O)cc1` [4-Amino-D L-benzylsuccinic acid], the proliferation is 0.379.

As to `CCCC(CCC)C(=O)O` [Valproic acid], the proliferation was -0.00583.

Regarding `CC(C)(C)c1cc(C=C(C#N)C(N)=S)cc(C(C)(C)C)c1O`, the proliferation is -0.666.

As to `CCOC(=O)[C@H](CCc1ccccc1)N[C@@H](C)C(=O)N1CCC[C@H]1C(=O)O` [Enalapril], the proliferation is -0.154.

With `CC(C)C[C@H](NP(=O)(O)O[C@@H]1O[C@@H](C)[C@H](O)[C@@H](O)[C@H]1O)C(=O)N[C@@H](Cc1c[nH]c2ccccc12)C(=O)O` [Phosphoramidon], the proliferation was -0.109.

On to `O=Nc1ccc(O)c2ncccc12`, for which the proliferation was -0.683.

On to `Oc1c2ccccc2c2c3c(cccc13)N=N2`, for which the proliferation was 0.134.

For `CC(C)c1cc(/C=C(\C#N)C(=O)NCCCc2ccccc2)cc(C(C)C)c1O`, the proliferation was -0.208.

`C[C@H](NC(=O)[C@@H]1CCCN1C(=O)[C@@H]1CCCN1C(=O)[C@@H](O)[C@H](N)Cc1ccccc1)C(N)=O` [Apstatin]: the proliferation was -0.513.

Take `O=C[C@@H]1CCCN1C(=O)[C@@H]1CCCN1C(=O)OCc1ccccc1` [Z-Prolyl-prolinal]: the proliferation was -0.531.

The same experiment, now with this note: donor: 1; 5 µM; library: ENZO Libraries; 4 days.
Turning to `Cc1ccc(S(=O)(=O)N[C@@H](Cc2ccccc2)C(=O)CCl)cc1`, the proliferation was -0.67.

In the case of `Cn1cnc2nc(NCCO)nc(NCc3ccccc3)c21` [Iso-olomoucine], the proliferation is 0.096.

Take `C=C1C(=O)O[C@@H](CCC)[C@@H]1C(=O)O` [Butyrolactone 3]: the proliferation was 0.149.

Consider `COc1cc2nc(N3CCCN(C)CC3)nc(NC3CCN(Cc4ccccc4)CC3)c2cc1OC`, for which the proliferation is -0.996.

Consider `NC(=O)c1cccc(-c2cccc(OC(=O)NC3CCCCC3)c2)c1`, for which the proliferation was 0.55.

For the molecule `NCC1CCC(C(=O)N[C@@H](Cc2ccccc2)C(=O)Nc2ccc(CC(=O)O)cc2)CC1` (stereo not given in full), the proliferation was 0.079.

Regarding `CCCC(CCC)C(=O)NO` [Valproic acid hydroxamate], the proliferation is -0.132.

As for `C=C(C)[C@@H](CC=C(C)C)C[C@@]12C[C@@H](CC=C(C)C)C(C)(C)[C@@](CC=C(C)C)(C(=O)C(C(=O)c3ccc(O)c(O)c3)=C1O)C2=O` [Garcinol], the proliferation is -0.215.

With `C=CC(=O)c1ccc2ccccc2c1`, the proliferation was -0.357.

For the molecule `Cc1ccc(C(=O)c2cc(/C=C/C(=O)NO)n(C)c2)cc1`, the proliferation was -0.0538.

For the molecule `Nc1ccc(CC(CC(=O)O)C(=O)O)cc1` [4-Amino-D L-benzylsuccinic acid], the proliferation is -0.241.

Regarding `CCCC(CCC)C(=O)O` [Valproic acid], the proliferation was -0.171.

For `CC(C)(C)c1cc(C=C(C#N)C(N)=S)cc(C(C)(C)C)c1O`, the proliferation was -0.702.

Take `CCOC(=O)[C@H](CCc1ccccc1)N[C@@H](C)C(=O)N1CCC[C@H]1C(=O)O` [Enalapril]: the proliferation was -0.126.

With `CC(C)C[C@H](NP(=O)(O)O[C@@H]1O[C@@H](C)[C@H](O)[C@@H](O)[C@H]1O)C(=O)N[C@@H](Cc1c[nH]c2ccccc12)C(=O)O` [Phosphoramidon], the proliferation was 0.079.

Consider `O=Nc1ccc(O)c2ncccc12`, for which the proliferation was -1.09.

For `Oc1c2ccccc2c2c3c(cccc13)N=N2`, the proliferation was -0.168.

For `CC(C)c1cc(/C=C(\C#N)C(=O)NCCCc2ccccc2)cc(C(C)C)c1O`, the proliferation is -0.405.

Turning to `C[C@H](NC(=O)[C@@H]1CCCN1C(=O)[C@@H]1CCCN1C(=O)[C@@H](O)[C@H](N)Cc1ccccc1)C(N)=O` [Apstatin], the proliferation was -0.193.

`O=C[C@@H]1CCCN1C(=O)[C@@H]1CCCN1C(=O)OCc1ccccc1` [Z-Prolyl-prolinal]: the proliferation is -0.515.
